Source: PubChem BioAssay
VACV Venus inh = vaccinia inhibition (Venus reporter) | Potency, µM (highest dose often 36.5 µM), for inactives: at the highest dose activity change, negative = inhibition, usual class: inhibitors | 330,000 compounds, 0.46% hits | Vaccinia virus Venus reporter expression, fluorescence | AID 720580; calls by dose curve; tested in A549 cells; note: potency is the fitted concentration of half-maximal effect; nearly all actives have a fitted effect of over 30% in size
HCMV antiviral = inhibitors of human cytomegalovirus | HFF cells, HCMV-luciferase reporter, 72 h; stronger effect = lower value | activity change, negative = inhibition, % at 57.5 µM | 410,000 compounds, 4.5% hits | AID 1259415; in the data active = activity change below about -60%; inconclusive = no clear call, values can overlap the other calls; inactive = above about -39%
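Inhibition of viral replication was scored as loss of reporter luminescence in HFFs infected with HCMV-luciferase (MOI 1 PFU/cell) for 72 h; compounds tested at 2 doses, normalized to buffer and Salinomycin controls.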
FMDV antiviral = blocks foot and mouth disease virus; 410,000 compounds, 1.2% hits; AID 1159524; FMDV antiviral cell-based qHTS; Potency, µM (doses to about 57.9 µM), without a hit: top-dose activity change, negative = inhibition, actives largely listed as inhibitors; calls by dose curve; tested in HEK293T cells; note: read-out not given here; potency is the fitted concentration of half-maximal effect; nearly all actives have a fitted effect of over 45% in size
Lassa entry inh = inhibitors of Lassa virus binding or cell entry; Potency, µM (titrated, usually from 37.9 µM), for the others: at the top dose activity change, negative = inhibition, usual class: inhibitors; 300,000 compounds, 1.2% hits; Lassa virus pseudotype entry inhibition, cell reporter; AID 540256; calls by dose curve; tested in HEK293 cells; note: potency is the fitted concentration of half-maximal effect; nearly all actives have a fitted effect of over 50% in size
Vaccinia mCherry = inhibitors of vaccinia virus infection (mCherry reporter signal); Vaccinia virus mCherry reporter infection, fluorescence; Potency, µM (titrated, usually from 36.5 µM), without a hit: at the top dose activity change, negative = inhibition, usual class: inhibitors; 310,000 compounds, 0.63% hits; calls by dose curve; tested in A549 cells; note: potency is the fitted concentration of half-maximal effect; nearly all actives have a fitted effect of over 35% in size
Marburg entry inh = Marburg virus entry inhibition. 300,000 compounds, 1.8% hits. Marburg virus pseudotyped entry inhibition, cell reporter. Potency, µM (doses to about 37.8 µM), for inactives: top-dose activity change, negative = inhibition, actives largely listed as inhibitors. AID 540276; calls by dose curve; tested in HEK293 cells; note: potency is the fitted concentration of half-maximal effect
Active calls of the source: *; [ ] = remark or other dose. Compounds with a hit are over-represented: about 6.5% of the library has one in this group of screens. % is set by controls: 0 for no effect and ±100 for the full control effect.

What do the screens show for `CC(NC(=O)Nc1nnc(C(F)(F)F)s1)(C(F)(F)F)C(F)(F)F`?
VACV Venus inh: 2.5µM*; HCMV antiviral: -98*; FMDV antiviral: inconclusive; Lassa entry inh: 3.5µM*; Vaccinia mCherry: 4µM*; Marburg entry inh: inconclusive

What do the screens show for `COc1ccc(CCNC(=O)C2CCCN(Cc3nc(-c4ccccc4C)oc3C)C2)cc1OC` (configuration not stated)?
HCMV antiviral: -21; FMDV antiviral: inconclusive; Lassa entry inh: -26%; Marburg entry inh: inconclusive

What do the screens show for `Cc1ccc(C(C)C)cc1NC(=O)Nc1ccc([N+](=O)[O-])cc1`?
VACV Venus inh: 10µM*; HCMV antiviral: -102*; FMDV antiviral: inconclusive; Vaccinia mCherry: inconclusive

How did Brc1ccc2c(c1)-c1ccccc1C1=NCCN12 do in these assays?
VACV Venus inh: inconclusive; HCMV antiviral: -69*; FMDV antiviral: inconclusive; Vaccinia mCherry: inconclusive

What do the screens show for `CC(Nc1cc(N2CCNCC2)ccc1[N+](=O)[O-])c1ccccc1` (configuration not stated)?
VACV Venus inh: inconclusive; HCMV antiviral: -18; FMDV antiviral: -3%; Lassa entry inh: -4%; Vaccinia mCherry: 14µM*; Marburg entry inh: inconclusive

What do the screens show for `CCN(C(=O)COc1cc(=O)n(C)c2ccccc12)c1cccc(Cl)c1`?
HCMV antiviral: -90*; FMDV antiviral: -29%; Lassa entry inh: -6%; Marburg entry inh: 1%

How did CC(CSc1nc2ccccc2s1)Cn1c(N2CCCC2)nc2c1c(=O)[nH]c(=O)n2C (configuration not stated) do in these assays?
VACV Venus inh: -23%; HCMV antiviral: inconclusive; FMDV antiviral: -2%; Lassa entry inh: -22%; Vaccinia mCherry: -7%; Marburg entry inh: 8.9µM*

How did CCN(CC)C(=O)Cn1cc(/C=C2\C(=O)NC(=O)N(c3ccccc3F)C2=O)c2ccccc21 do in these assays?
VACV Venus inh: -15%; HCMV antiviral: 195; FMDV antiviral: 25µM*; Lassa entry inh: inconclusive; Vaccinia mCherry: -3%; Marburg entry inh: inconclusive

Results for CN(C)CCN(Cc1ccco1)c1ccccn1 ?
VACV Venus inh: 8%; HCMV antiviral: -2; FMDV antiviral: 30%; Lassa entry inh: inconclusive; Vaccinia mCherry: inactive; Marburg entry inh: -11%[46.1 µM]

What do the screens show for `COC(=O)N/N=C\c1c(C)nn(-c2ccccc2)c1Cl`?
VACV Venus inh: -15%; HCMV antiviral: 2; FMDV antiviral: 48%; Lassa entry inh: -15%; Vaccinia mCherry: inactive; Marburg entry inh: -20%

What do the screens show for `O=C(Nc1ccc(Oc2ccccc2)cc1)c1csc([C@H]2C[C@H](O)[C@@H](CO)O2)n1`?
VACV Venus inh: -27%; HCMV antiviral: -97*; FMDV antiviral: 7.9µM*; Vaccinia mCherry: -12%

Results for O=C(Nc1nnc(-c2ccncc2)o1)c1ccc2ccccc2c1 ?
VACV Venus inh: -7%; HCMV antiviral: -95*; FMDV antiviral: -6%; Lassa entry inh: -23%[46.1 µM]; Vaccinia mCherry: -25%; Marburg entry inh: 9%[46.1 µM]

How did CC(C)CO/N=C1\C[C@@H](O)[C@@H](O)[C@@H]2[C@@H]3C(=O)N(Cc4ccc5c(c4)OCO5)C(=O)[C@@H]3CC[C@H]12 do in these assays?
Marburg entry inh: -30%[14.2 µM]

What do the screens show for `Cn1nccc1C(=O)Nc1ccn(C23CC4CC(CC(C4)C2)C3)n1`?
VACV Venus inh: -20%; HCMV antiviral: -81*; FMDV antiviral: inconclusive; Lassa entry inh: -30%; Vaccinia mCherry: -26%; Marburg entry inh: inconclusive

What do the screens show for `COC1=CC(=O)C(OC)=C(OC)C1=O`?
VACV Venus inh: -29%; HCMV antiviral: inconclusive; FMDV antiviral: inconclusive; Lassa entry inh: 16µM*; Vaccinia mCherry: inconclusive; Marburg entry inh: inconclusive

What do the screens show for `COc1cccc(NC(=O)C(Nc2ccccc2)c2ccccc2F)c1` (configuration not stated)?
HCMV antiviral: -67*

How did O=C(Cn1ncc2c3ccccc3n(Cc3ccc(Cl)cc3)c2c1=O)NCc1ccccn1 do in these assays?
VACV Venus inh: -9%; HCMV antiviral: 13; FMDV antiviral: -12%; Lassa entry inh: 3%[46.1 µM]; Vaccinia mCherry: 1%; Marburg entry inh: -2%[46.1 µM]

What do the screens show for `COc1ccccc1Cc1c(-c2ccc(C#N)cc2)nc2c(Cl)cc(C(F)(F)F)cn12`?
VACV Venus inh: 23%; FMDV antiviral: -15%; Vaccinia mCherry: -19%

How did COCCN(C(=O)Nc1ccc(OC)cc1)c1nc2ccccc2s1 do in these assays?
VACV Venus inh: -4%; HCMV antiviral: -97*; FMDV antiviral: -1%; Lassa entry inh: 6%[46.1 µM]; Vaccinia mCherry: -26%; Marburg entry inh: 17%[46.1 µM]

What do the screens show for `Cc1ccc(NC(=O)NCc2c(-n3cccc3)sc3c2CCCC3)c(Cl)c1`?
VACV Venus inh: -21%; HCMV antiviral: -21; FMDV antiviral: 1%; Lassa entry inh: -7%[46.1 µM]; Vaccinia mCherry: -16%; Marburg entry inh: 3%[46.1 µM]

What do the screens show for `Cc1cc(NCCCN2CCOCC2)n2ncc(-c3ccc(Cl)cc3)c2n1`?
HCMV antiviral: 55; FMDV antiviral: 28%; Lassa entry inh: inconclusive; Marburg entry inh: -20%

How did CCC(Cc1ccccc1)NCc1c(C(=O)O)c(C)n(Cc2ccccc2)c1C (configuration not stated) do in these assays?
VACV Venus inh: -15%; HCMV antiviral: -74*; FMDV antiviral: -8%; Lassa entry inh: -29%[46.1 µM]; Vaccinia mCherry: -11%; Marburg entry inh: inconclusive

How did CCOC(=O)c1c(C)oc2ncnc(N3CCN(c4ccc(C)cc4C)CC3)c12 do in these assays?
VACV Venus inh: 3%; HCMV antiviral: 4; FMDV antiviral: inconclusive; Lassa entry inh: 4%[46.1 µM]; Vaccinia mCherry: 4%; Marburg entry inh: -13%[46.1 µM]

What do the screens show for `COc1c(Cl)cc(-c2noc(C)c2C(=O)NCc2ccccc2)cc1Cl`?
VACV Venus inh: -5%; HCMV antiviral: -68*; FMDV antiviral: -16%; Vaccinia mCherry: 1%; Marburg entry inh: 0%

Results for O=C(Nc1ccccc1)N[C@H]1CC[C@@]23CCCN2C(=O)CCC[C@H]3C1Cc1ccccc1 (some centres not stated) ?
HCMV antiviral: -17

How did O=C(C1CCN(S(=O)(=O)c2cccnc2)CC1)N1CCN(c2ccccc2Cl)CC1 do in these assays?
VACV Venus inh: -18%; HCMV antiviral: -2; FMDV antiviral: inconclusive; Lassa entry inh: 2%; Marburg entry inh: -3%

How did COc1cc(CNCCSc2nnnn2C)ccc1OCc1ccc(F)cc1 do in these assays?
VACV Venus inh: -9%; HCMV antiviral: -77*; FMDV antiviral: 0%; Lassa entry inh: 1%[46.1 µM]; Vaccinia mCherry: 0%; Marburg entry inh: inconclusive

How did COc1cc(C(=O)NCc2ccc(-c3nc4ccccc4s3)cc2)cc(OC)c1OC do in these assays?
VACV Venus inh: -20%; HCMV antiviral: 69; FMDV antiviral: 7%; Lassa entry inh: -14%; Vaccinia mCherry: -3%; Marburg entry inh: -1%

What do the screens show for `O=c1oc2ccccc2c2c1[C@H]1O[C@](c3ccsc3)(Cc3c1ccc1ccccc31)O2`?
Marburg entry inh: 5%[14.2 µM]

What do the screens show for `O=C(Nc1ccc(NC(=S)NC(=O)c2ccco2)cc1)c1ccccc1`?
VACV Venus inh: 8%; HCMV antiviral: 10; FMDV antiviral: 21%; Lassa entry inh: 5%[46.1 µM]; Vaccinia mCherry: -10%; Marburg entry inh: inconclusive

What do the screens show for `O=C(c1ccccc1-c1ccccc1)N1CCN(c2ccccn2)CC1`?
VACV Venus inh: -21%; HCMV antiviral: -13; FMDV antiviral: -24%; Lassa entry inh: inconclusive; Vaccinia mCherry: -10%; Marburg entry inh: inconclusive
